From PubChem BioAssay
Shown are actives, neighbours in structure and some others; about 8.1% of the full set was active somewhere.
KB-V1 cytotox – KB-V1 MDR subline cytotoxicity. KB-V1 MDR cells viability, CellTiter-Glo, 72 h. Potency, µM (titrated, usually from 46.1 µM), usual class: cytotoxic. 400,000 tested, 3.4% active. AID 1347076; also: % is scaled to controls: 0 for no effect and ±100 for the full control effect; nearly all actives have a fitted effect of over 60% in size
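Following 72 h at 37 degrees C with compound, KB-V1 cell viability was read by CellTiter-Glo luminescence, medium being phenol-red-free DMEM plus 10% FBS; concentration-response parameters came from normalized, curve-fitted qHTS data.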
MCF10A rerep – DNA re-replication induction in MCF 10a cells | MCF 10A DNA re-replication, Hoechst nuclear intensity, 48 h | Potency, µM (top dose mostly 46.1 µM), inactives show top-dose activity, positive = re-replication, hits mostly activators | 350,000 tested, 2.9% active | AID 624296; also: % of control where 0% means no effect; nearly all actives have a fitted effect of over 50% in size
ELG1 repair inh – ELG1-dependent DNA repair inhibition | 330,000 tested, 2.3% active | Potency, µM (top dose mostly 46.1 µM), without a hit: at the highest dose activity change, negative = inhibition, actives largely listed as inhibitors | AID 504467 | HEK293T ELG1-luciferase reporter, luminescence, 16 h; DNA damage induced by 5-fluorouridine; also: % is scaled to controls: 0 for no effect and ±100 for the full control effect; nearly all actives have a fitted effect of over 55% in size
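Overnight (16 hr) co-exposure of 2,000 cells/well to 5-fluorouridine and compound at 37 °C preceded detection. Luciferase was quantified via ONE-Glo luminescence; loss of signal denotes inhibition.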
KB-3-1 tox – kills parental KB-3-1 adenocarcinoma cells; KB-3-1 viability, CellTiter-Glo ATP luminescence, 72 h; Potency, µM (highest dose often 46.1 µM), usual class: cytotoxic; 400,000 tested, 1.4% active; also: % is scaled to controls: 0 for no effect and ±100 for the full control effect; nearly all actives have a fitted effect of over 60% in size
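72 h, 37 °C compound treatment of KB-3-1 parental cells; CellTiter-Glo added, 10 min, luminescence read. Data corrected against DMSO-only plates and normalized before curve fitting.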
SW480 rereplic – DNA re-replication induction in SW480 cells; SW480 DNA re-replication, Hoechst DNA content imaging, 48 h; Potency, µM (doses to about 46.1 µM), without a hit: at the highest dose re-replication activation, hits mostly activators; 340,000 tested, 1.8% active; AID 624297; also: % of control where 0% means no effect; nearly all actives have a fitted effect of over 55% in size
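SW480 cells exposed to compounds for 48 hr at 37 C, 5% CO2, then Hoechst-stained 40 min. Nuclear DNA content imaged by fluorescence scanning (405 nm excitation, 500-530 nm emission); re-replication scored as increased high-intensity nuclei.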
Starred values were filed as active, the others as inactive; i = inactive; ? = inconclusive; . = not tested or not shown; ! = a repeat was not active; [ ] = another dose, or the depositor's remark. Calls follow the shape of the dose curve; as a rule, active = well fitted curve in the direction sought with a large enough effect; inconclusive = small, poorly fitted or top-dose-only effect, or another doubt; inactive = no such curve, though single readings can be large; an effect the other way counts as inactive or inconclusive. Potency is read from the fitted curve at half-maximal effect.

SMILES | KB-V1 cytotox | MCF10A rerep | ELG1 repair inh | KB-3-1 tox | SW480 rereplic
CC1CC(NC(=O)c2c(O)nc3ccccn3c2=O)CC(C)(C)C1 (stereo not drawn) | 20.6µM* | -4.3% | . | i | -4.0%
CSc1ccc(CN2CCC2(C)C(=O)NC2CCc3ccccc32)cc1 (stereo not drawn) | i | . | . | i | .
CC(C)NC(=O)c1nn(C)c2c1CS(=O)(=O)c1ccccc1-2 | i | . | . | i | .
COc1cccc(NC(=O)CN(C)C(=O)c2ccc(-c3cccc(C(F)(F)F)c3)o2)c1 | ? | 5.3% | -3.3% | i | -4.5%
O=C(/C(=C/O)N=Nc1ccccc1)c1ccco1 | i | 14.6µM* | 14.0% | i | ?
Cc1ccc(NC(=O)c2cc(S(=O)(=O)NCCC3=CCCCC3)ccc2F)cc1F | 10.3µM*! | ? | ? | 10.3µM*! | ?
CCCn1c(=N)c(C(=O)NCC2CCCO2)cc2c(=O)n3cccc(C)c3nc21 (stereo not drawn) | i | 11.6µM* | -3.0% | 20.6µM* | ?
Nc1cc(N)nc(SCC(=O)NC(=O)NC2CCCC2)n1 | ? | 0.7% | 16.9% | i | -7.8%
CC(C)CC(c1nnnn1CC1CCCO1)N1CCN(c2cccc(Cl)c2)CC1 (stereo not drawn) | i | ? | 1.6% | ? | ?
Cc1c(C(=O)NCCC2=CCCCC2)oc2ccc(S(=O)(=O)N3CCOCC3)cc12 | ? | ? | 16.4µM* | ? | ?
C=CCC[C@@H](Cc1ccc(F)cc1)C(=O)OC[C@@H](Cc1c[nH]c2ccccc12)NC(=O)[C@@H](CC=C)CC(=O)NCCO | i | ? | ? | i | ?
CCc1ccc(NC(=O)COc2ccc(/C=C(/C#N)c3nc4ccccc4[nH]3)cc2OC)cc1 | ? | ? | ? | 1.46µM* | ?
Cn1cnc([N+](=O)[O-])c1S(=O)(=O)Oc1cccc2ccccc12 | ? | 5.8µM* | . | ? | 6.51µM*
CC(=O)Oc1ccc2c(c1)OC(c1ccccc1)CC21CC(C)(C)NC(=S)N1 (stereo not drawn) | ? | 22.3% | -5.6% | i | 0.0%
CCN(CC)c1ccc(CN2CCCCCC2)cc1 | 18.4µM* | ? | 12.5% | ? | ?
Cc1ccccc1N1C(=O)c2cccc3c(N(C)CCO)ccc(c23)C1=O | 18.4µM* | -3.9% | ? | i | ?
CC(=O)[C@@H]1CC[C@@H]2[C@@H]3C[C@H](C)C4=CC(=O)CC[C@@]4(C)[C@H]3[C@H](O)C[C@]21C | . | -1.2%[20.6 µM] | . | . | -4.9%[20.6 µM]
COC(=O)[C@]1(Cc2ccccc2)N[C@H](CN(C)C(=O)Nc2ccc(C(F)(F)F)cc2)[C@@H]2C(=O)N(C)C(=O)[C@@H]21 | i | 5.5% | -1.0% | i | -23.5%
O=C(C[C@@H]1C/C=C\CC[C@H](Cc2ccc(F)cc2)C(=O)OC[C@@H]2CCCN2C1=O)N[C@H](CO)Cc1ccccc1 | i | ? | 20.6µM* | i | ?
Cn1c(NCCCO)nc2c(c1=O)C1(CCCCC1)Cc1ccccc1-2 | i | 18.4µM* | -5.3% | i | 0.2%
Cc1nc2c(sc(=S)n2Cc2ccco2)c(=O)n1CC(=O)Nc1cc(F)ccc1F | i | 23.1µM* | 0.1% | i | -5.5%
Cc1cc(OCC(O)CNC(C)c2ccccc2)ccc1C(C)C (stereo not drawn) | 16.4µM* | ? | ? | ? | ?
Cc1ccccc1-n1c(C)nnc1SCC(=O)N1CCc2ccccc2C1 | 6.51µM* | ? | 1.3% | i | 0.5%
CC1CCC(C(C)C)C(OC(=O)COC(=O)c2ccc(N)cc2)C1 (stereo not drawn) | i | 23.1µM* | -1.6% | i | -9.3%
Cc1ccc2[nH]c3c(c2c1)CN(C(=O)CN1CCCc2ccccc21)CC3 | i | 23.1µM* | 0.1% | i | ?
SMILES | KB-V1 cytotox | MCF10A rerep | ELG1 repair inh | KB-3-1 tox | SW480 rereplic
COc1ccc(-c2cc(=Nc3ccc(C(=O)O)cc3)c3cc(C)ccc3o2)cc1 | i | 13.2% | ? | i | -4.9%
c1ccc(C(CN2CCOCC2)c2ccccc2)cc1 | ? | -0.8% | -0.2% | i | -4.1%
CCN(CC(=O)NCc1ccc(F)cc1)C(=O)/C=C/c1ccc(OC)c(S(=O)(=O)NC(C)C)c1 | i | 1.84µM* | -6.4% | 2.59µM* | 8.2µM*
CCOc1ccc2c(c1)c(=O)c(C(=O)c1ccc(CC)cc1)cn2CC(=O)Nc1cccc(Cl)c1 | i | . | . | i | .
COc1ccc(-c2noc(CC(=O)Nc3ccc(Br)cc3C)n2)cc1 | i | . | . | i | .
CCOc1ccc(NC(=O)c2cc3c(n(-c4ccc(OC)cc4)c2=O)CC(C)(C)CC3=O)cc1 | i | . | . | i | .
CCOC(=O)c1nnn(-c2nc(N3CCCC3)nc(N3CCCC3)n2)c1-c1ccccc1 | i | 6.4% | -14.4% | ? | 16.5%
O=C(CN1C(=O)NC2(CCCCCC2)C1=O)c1cccs1 | i | 7.5% | 26.5% | i | -4.4%
COc1ccc(/C=N/NC(=O)C[n+]2ccccc2)c(OC)c1 | ? | 1.03µM* | 10.0% | i | -72.3%
Cc1cccc(Nc2nc3c(S(=O)(=O)c4ccc(Br)cc4)nnn3c3ccsc23)c1C | i | . | . | i | .
CCc1ccc(NC(=S)NCc2cccnc2)cc1 | i | 10.4% | 0.0% | i | -4.0%
COc1cccc(-n2c(CN3CCN(c4ccccn4)CC3)nc3ccc([N+](=O)[O-])cc3c2=O)c1 | i | 0.4% | ? | i | -15.4%
CCOC(=O)c1ccccc1NC(=O)C1CC(=O)N(C(C)(C)C)C1 (stereo not drawn) | i | 1.03µM* | -1.5% | i | -34.9%
CNC(=O)c1[nH]nc2c1CCc1ccccc1-2 | i | -22.8% | 0.9% | i | -0.2%
CCN(CC(=O)Nc1ccc(OC)cc1)C(=O)c1cc(-c2cccs2)nn1-c1ccccc1 | 20.6µM* | ? | ? | i | -4.4%
O=C(COC(=O)c1ccc(O)cc1O)Nc1ncc(Cl)cc1Cl | i | 9.8% | -1.2% | i | -6.8%
O=C1NN=C(c2ccccc2)C1Cc1ccccc1 (stereo not drawn) | i | -1.0% | . | i | -7.1%
c1ccc(CN2CCN(c3nc(NCc4ccco4)c4ccccc4n3)CC2)cc1 | 3.66µM* | ? | ? | ? | ?
Cc1ccc(S(=O)(=O)N2CCCCC2)cc1C(=O)N(C)CC(=O)Nc1ccc(Cl)c(C(F)(F)F)c1 | ? | 23.1µM* | ? | ? | ?
CC(=O)c1cccc(NC(=S)NCCc2ccc(Cl)cc2)c1 | 18.4µM* | 13.7% | ? | ? | -0.5%
c1ccc(CSc2nc3ccccc3[nH]2)cc1 | i | 3.8% | ? | i | -1.4%
COc1cc(/C=C2\SC(=S)N(CCC(=O)N3CCCCC3)C2=O)cc(OC)c1OC | ? | 20.6µM* | -20.6% | ? | ?
CCn1nnc(-c2ccccc2NC(=O)c2cc(OC)c(OC)c(OC)c2)n1 | i | ? | 16.4µM* | i | 14.6µM*
CC(C)(C)c1ccc(C(=O)NCC2CCCN2S(=O)(=O)c2ccccc2)cc1 (stereo not drawn) | ? | ? | 0.0% | ? | ?
N#CCSc1n[nH]c2nc3c(c(=O)n12)C1(CCCCC1)Cc1ccccc1-3 | i | 16.4µM* | ? | i | ?
CCS(=O)(=O)c1c([N+](=O)[O-])ncn1C | i | 11.6µM* | 26.7% | i | ?
